In PubChem BioAssay (NCATS):
Results filed as inconclusive are left out. Where a call stands in place of a potency, no number is given. Active and inactive are the calls of the source. Calls follow the shape of the full dose curve.

Target: Cytochrome P450 1A2 (Homo sapiens) (UniProt P05177)
Assay: p450-cyp1a2 (AID 410)
Conditions: recombinant CYP1A2, luciferin-ME demethylation, luminescence; series mostly up to 57 µM
Summary of the method: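 20nM CYP1A2 with 100uM Luciferin-ME (at Km) in 100mM KPO4; compound preincubated 10 min, NADPH regeneration added, 60 min at room temperature. Luciferin quantified by luminescence after detection reagent; normalized to 57 uM furafylline.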
Potency is read from the fitted curve at half-maximal effect.

Cytochrome P450 1A2 (Homo sapiens), sequence (P05177 whole entry, looked up): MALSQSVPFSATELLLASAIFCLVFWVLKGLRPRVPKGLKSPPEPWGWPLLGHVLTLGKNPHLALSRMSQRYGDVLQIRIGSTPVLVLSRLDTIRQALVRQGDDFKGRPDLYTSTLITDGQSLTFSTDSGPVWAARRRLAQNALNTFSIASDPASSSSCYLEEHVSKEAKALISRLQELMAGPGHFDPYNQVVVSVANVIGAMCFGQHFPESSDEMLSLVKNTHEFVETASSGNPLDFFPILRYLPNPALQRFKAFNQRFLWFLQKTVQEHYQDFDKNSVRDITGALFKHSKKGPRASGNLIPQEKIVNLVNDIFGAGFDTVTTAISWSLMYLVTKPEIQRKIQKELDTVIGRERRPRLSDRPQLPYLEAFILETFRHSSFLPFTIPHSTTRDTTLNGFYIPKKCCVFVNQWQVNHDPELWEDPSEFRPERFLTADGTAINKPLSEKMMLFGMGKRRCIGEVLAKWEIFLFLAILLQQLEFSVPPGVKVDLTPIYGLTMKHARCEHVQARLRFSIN

For CC(C)[C@@H](CC(=O)N[C@@H]1CCCC[C@H]1C(=O)N[C@H](CC(=O)N[C@@H](CCC(=O)O)CC(=O)O)Cc1c[nH]c2ccccc12)NC(=O)C[C@H](Cc1ccccc1)NC(=O)[C@@H]1CCCC[C@H]1N, which Potency is on record?
The Potency was “inactive”.

With CC(C)C[C@@H](CC(=O)N[C@H](CC(=O)N[C@@H]1CCCC[C@H]1C(=O)N[C@H](CC(=O)N[C@@H](CCC(=O)O)CC(=O)O)Cc1c[nH]c2ccccc12)C(C)C)NC(=O)[C@@H]1CNCC[C@H]1N as the compound, how does the Potency read?
Its Potency is “inactive”.

With CC(C)[C@@H](CC(=O)N[C@@H]1CCCC[C@H]1C(=O)N[C@H](CC(=O)N[C@@H](CCC(=O)O)CC(=O)O)Cc1c[nH]c2ccccc12)NC(=O)C[C@H](Cc1c[nH]c2ccccc12)NC(=O)[C@@H]1CNCC[C@H]1N as the compound, how does the Potency read?
Its Potency is “inactive”.

For CC(C)C[C@@H](CC(=O)N[C@@H](CCCN)CC(=O)N[C@@H]1CCCC[C@H]1C(=O)N[C@H](CC(=O)N[C@@H](CCC(=O)O)CC(=O)O)Cc1ccccc1)NC(=O)[C@@H]1CNCC[C@H]1N, which Potency is on record?
The Potency was 25.1 µM (active).

With CC(C)[C@@H](CC(=O)N[C@@H]1CCNC[C@H]1C(=O)N[C@H](CC(=O)N[C@@H](CCC(=O)O)CC(=O)O)Cc1c[nH]c2ccccc12)NC(=O)C[C@H](CO)NC(=O)[C@@H]1CNCC[C@H]1N as the compound, how does the Potency read?
Its Potency is “inactive”.

Which Potency does the source give for CC(C)C[C@@H](CC(=O)N[C@@H](CCCN)CC(=O)N[C@@H]1CCCC[C@H]1C(=O)N[C@H](CC(=O)N[C@@H](CCC(=O)O)CC(=O)O)CC(C)C)NC(=O)[C@@H]1CCCC[C@H]1N here?
Its Potency is “inactive”.

Which Potency does the source give for CC(C)C[C@@H](CC(=O)N[C@H](CC(=O)N[C@@H]1CCNC[C@H]1C(=O)N[C@H](CC(=O)N[C@@H](CCC(=O)O)CC(=O)O)Cc1c[nH]c2ccccc12)C(C)C)NC(=O)[C@@H]1CNCC[C@H]1N here?
Its Potency is “inactive”.

O=C1C=CC2=C3c4cc(O)c(O)cc4C[C@@]3(O)COC2=C1O was tested. Which Potency did it give?
The Potency was 39.8 µM (active).

NCCC[C@@H](CC(=O)N[C@@H]1CCCC[C@H]1C(=O)N[C@H](CC(=O)N[C@@H](CCC(=O)O)CC(=O)O)Cc1c[nH]c2ccccc12)NC(=O)C[C@H](Cc1ccccc1)NC(=O)[C@@H]1CNCC[C@H]1N was tested. Which Potency did it give?
The Potency was 15.8 µM (active).

CC(C)C[C@@H](CC(=O)N[C@@H](CCCN)CC(=O)N[C@@H]1CCNC[C@H]1C(=O)N[C@H](CC(=O)N[C@@H](CCC(=O)O)CC(=O)O)Cc1c[nH]c2ccccc12)NC(=O)[C@@H]1CNCC[C@H]1N was tested. Which Potency did it give?
Its Potency is “inactive”.

NCCC[C@@H](CC(=O)N[C@@H]1CCNC[C@H]1C(=O)N[C@H](CC(=O)N[C@@H](CCC(=O)O)CC(=O)O)Cc1c[nH]c2ccccc12)NC(=O)C[C@H](Cc1c[nH]c2ccccc12)NC(=O)[C@@H]1CNCC[C@H]1N was tested. Which Potency did it give?
Its Potency is “inactive”.

How did the Potency turn out when NCCC[C@@H](CC(=O)N[C@@H]1CCNC[C@H]1C(=O)N[C@H](CC(=O)N[C@@H](CCC(=O)O)CC(=O)O)Cc1c[nH]c2ccccc12)NC(=O)C[C@H](Cc1ccccc1)NC(=O)[C@@H]1CNCC[C@H]1N was run?
Its Potency is 31.6 µM (active).

For CC(C)C[C@@H](CC(=O)N[C@@H](CCC(=O)O)CC(=O)O)NC(=O)[C@@H]1CCCC[C@H]1NC(=O)C[C@H](CCCN)NC(=O)C[C@H](Cc1c[nH]c2ccccc12)NC(=O)[C@@H]1CNCC[C@H]1N, which Potency is on record?
The Potency was “inactive”.

For COc1cc(/C=C\C(=O)N2CCCCC2=O)cc(OC)c1OC, which Potency is on record?
The Potency was 0.1 µM (active).

With NCCC[C@@H](CC(=O)N[C@@H]1CCCC[C@H]1C(=O)N[C@H](CC(=O)N[C@@H](CCC(=O)O)CC(=O)O)Cc1ccccc1)NC(=O)C[C@H](CO)NC(=O)[C@@H]1CNCC[C@H]1N as the compound, how does the Potency read?
The Potency was “inactive”.

How did the Potency turn out when NCCC[C@@H](CC(=O)N[C@@H]1CCNC[C@H]1C(=O)N[C@H](CC(=O)N[C@@H](CCC(=O)O)CC(=O)O)Cc1c[nH]c2ccccc12)NC(=O)C[C@H](CO)NC(=O)[C@@H]1CNCC[C@H]1N was run?
Its Potency is “inactive”.

With COc1cc(/C=C\C(=O)CC(=O)/C=C\c2ccc(O)c(OC)c2)ccc1O as the compound, how does the Potency read?
The Potency was 15.8 µM (active).

How did the Potency turn out when CC(C)[C@@H](CC(=O)N[C@@H]1CCCC[C@H]1C(=O)N[C@H](CC(=O)N[C@@H](CCC(=O)O)CC(=O)O)Cc1ccccc1)NC(=O)C[C@H](CO)NC(=O)[C@@H]1CNCC[C@H]1N was run?
Its Potency is “inactive”.

CC(C)C[C@@H](CC(=O)N[C@@H](CCC(=O)O)CC(=O)O)NC(=O)[C@@H]1CNCC[C@H]1NC(=O)C[C@@H](NC(=O)C[C@H](Cc1c[nH]c2ccccc12)NC(=O)[C@@H]1CCCC[C@H]1N)C(C)C was tested. Which Potency did it give?
The Potency was “inactive”.
